In PubChem BioAssay AID588432 (Broad Institute, 2011):
Calls of active or inactive are those of the source.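 How the source made its calls: active means luciferase inhibitors whose fitted dose curve gives a half-maximal potency within ten times the top tested dose; inconclusive means flat curve with 30 to 70% inhibition, or a poor fit; inactive means the rest.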

test: luciferase inhibitors in kinase-free ADP detection – biochemical, luminescence, cherry-pick, set 04, artefact control for Dyrk1A inhibitor project, dose response (AID 588432); settings: ADP-Glo luminescence without kinase, luciferase artifact; series mostly up to 12 µM

outcome, inactive:
Clc1ccc(CNc2nccc(-c3ccc4[nH]ncc4c3)n2)cc1Cl, Clc1ccc(CNc2ncncc2-c2ccc3c(c2)OCO3)cc1, O=[N+]([O-])c1cc(Nc2nccc(-c3ccc4c(c3)OCO4)n2)cc(C(F)(F)F)c1, Cn1ccc2cc(-c3ccc4ncnc(NCc5cccc(F)c5)c4c3)ccc21, Clc1cccc(-c2ccc3ncnc(NCc4ccc5c(c4)OCO5)c3c2)c1, Cc1ccsc1CN(C)c1ncnc2ccc(-c3ccoc3)cc12, Clc1cc(Cl)cc(CNc2nccc(-c3ccc4c(c3)OCO4)n2)c1, Cc1cccc(CNc2ncnc3ccc(-c4cccc(Cl)c4)cc23)c1, c1cncc(CNc2cc(-c3ccc4c(c3)OCO4)ncn2)c1, Cc1ccc(CN(C)c2ncnc3ccc(-c4ccc5c(c4)OCO5)cc23)o1, Cc1ccc(CNc2ncnc3ccc(-c4ccc5c(c4)OCO5)cc23)o1, Clc1ccccc1-c1ccc2ncnc(NCc3ccc4c(c3)OCO4)c2c1, Cc1c(-c2ccnc(NCc3ccc(Cl)cc3)n2)sc(=O)n1C, Brc1ccc(CNc2nccc(-c3ccc4c(c3)OCO4)n2)cc1Br, Clc1ccc(CNc2ncncc2-c2ccc3c(c2)OCO3)cc1Cl, CN(C)c1ccc(-c2nccc(NCc3cccs3)n2)cc1, c1csc(CNc2ncnc3ccc(-c4ccoc4)cc23)c1, CN(Cc1ccco1)c1ncnc2ccc(-c3ccc4c(c3)OCO4)cc12, Clc1ccc(Nc2nccc(-c3ccc4c(c3)OCO4)n2)cc1, CN(Cc1nccs1)c1ncnc2ccc(-c3ccc4c(c3)OCO4)cc12, CS(=O)(=O)CCNCc1ccc(-c2ccc3ncnc(Nc4ccc(OCc5cccc(F)c5)c(Cl)c4)c3c2)o1, Cc1nc(CN(C)c2ncnc3ccc(-c4ccc5c(c4)OCO5)cc23)cs1, c1cc(-c2ccc3c(c2)OCO3)nc(Nc2ccc3c(c2)OCO3)n1, Cc1nc(CNc2ncnc3ccc(-c4ccc5c(c4)OCO5)cc23)cs1, Cc1occc1CNc1ncnc2ccc(-c3ccc4c(c3)OCO4)cc12, CN(Cc1cccs1)c1ncnc2ccc(-c3ccc4c(c3)OCO4)cc12, CCOC(=O)c1ccc(-c2ccc3ncnc(NCc4ccc(C)o4)c3c2)o1, Clc1ccc(CNc2nccc(-c3ccc4c(c3)OCO4)n2)cc1Cl, Clc1cc(Cl)cc(CNc2ncncc2-c2ccc3c(c2)OCO3)c1, Brc1cc(Br)cc(CNc2nccc(-c3ccc4c(c3)OCO4)n2)c1, c1cncc(CNc2nccc(-c3ccc4[nH]ncc4c3)n2)c1, Cc1ccsc1CNc1ncnc2ccc(-c3ccc4c(c3)OCO4)cc12, Fc1c(-c2ccc3ncnc(NCc4cccs4)c3c2)ccc2c1OCO2, Cc1c(-c2ccnc(NCc3cccnc3)n2)sc(=O)n1C
